Compound activity as filed in PubChem BioAssay.
Shown are actives, neighbours in structure and some others; about 1.1% of the full set was active somewhere.
HTR5A inv ctr: HTR5A inverse agonism, opioid heterodimer counter-screen; P47898; HTR5A cell line, luminescence; inhibition, % at 9.3 µM; hit rate 0.083% among 340,000; AID 504634; in the data active means inhibition mostly above about 23%, no sharp cut-off; inactive means mostly below about 18%
Target sequence (P47898 whole entry, looked up): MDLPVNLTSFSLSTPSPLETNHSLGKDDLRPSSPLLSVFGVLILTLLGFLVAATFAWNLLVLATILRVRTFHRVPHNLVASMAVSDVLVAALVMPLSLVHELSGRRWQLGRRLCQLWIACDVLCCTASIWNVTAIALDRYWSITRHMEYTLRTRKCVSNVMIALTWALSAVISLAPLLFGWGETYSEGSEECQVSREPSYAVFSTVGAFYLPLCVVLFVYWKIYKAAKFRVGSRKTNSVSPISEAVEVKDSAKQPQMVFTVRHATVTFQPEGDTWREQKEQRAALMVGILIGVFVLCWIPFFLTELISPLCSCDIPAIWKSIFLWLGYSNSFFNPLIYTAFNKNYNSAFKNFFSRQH
OPRM1-OPRD1 inv: inverse agonists of human mu-delta opioid receptor heterodimerization; cell-based MOR-DOR heterodimer luminescence, inverse agonism; inhibition, % at 9.3 µM; hit rate 0.21% among 340,000; in the data active means inhibition above about 22%, passing the limit was not always enough
OPRM1-OPRD1 ag: OPRM1-OPRD1 heterodimerization agonism; P35372+P41143; cells, luminescence; activation, % at 9.3 µM; hit rate 0.3% among 340,000; AID 504326
HTR5A ag ctr: HTR5A agonism, opioid heterodimer counter-screen. activation, % at 9.3 µM. hit rate 0.61% among 340,000. AID 504692. HTR5A agonist assay, luminescence, cell-based; in the data active means activation mostly above about 9.5%, no sharp cut-off; inactive means mostly below about 7.6%
MOR-DOR ag conf: OPRM1-OPRD1 heterodimer agonism, confirmation. activation, % at 9.3 µM. shares compounds with OPRM1-OPRD1 ag. cells, MOR-DOR heterodimerization, luminescence complementation. hit rate 45% among 830
HTR5A ag ctr2: activates human HTR5A in OPRM1-OPRD1 agonist counter-screen; hit rate 8% among 830; activation, % at 9.3 µM; HTR5A agonist counterscreen, cell luminescence; shares compounds with OPRM1-OPRD1 ag; AID 504905; in the data active means activation above about 17%
A number is an active result; - = inactive; . = not tested or not shown. Unless noted, no stated cut-off is given here; in the data, active means activation above about 18%; inactive means the rest.

SMILES	HTR5A inv ctr	OPRM1-OPRD1 inv	OPRM1-OPRD1 ag	HTR5A ag ctr	MOR-DOR ag conf	HTR5A ag ctr2
COc1ccc(C2c3[nH]c4ccccc4c3C[C@H]3C(=O)N(c4ccccc4C(=O)N4CCC[C@H]4C(=O)O)C(=O)N23)cc1 (stereo not given in full)	-	-	-	-	.	.
COc1ccc(/C=C/C(=O)Nc2ccccc2C(=O)NCC(c2ccc(OC)cc2)N(C)C)cc1 (stereo not given)	-	-	22.0	-	-	-
COc1ccc(CN(C(=O)CSc2nnc(-c3ccc(F)cc3)o2)c2ccc(F)cc2)cc1	-	-	-	-	.	.
CC(C)CC(=O)N1CCC(N(CCc2ccccc2)Cc2ccccc2)CC1	-	-	-	-	.	.
Brc1ccc(C[n+]2ccccc2)cc1	-	-	-	-	.	.
CCc1c(C)nc2ncnn2c1N1CCCC(C(=O)NCc2ccc3c(c2)OCO3)C1 (stereo not given)	-	-	-	-	.	.
CN(C)c1ccc(C(CNC(=O)Cc2cccc3ccccc23)N(C)C)cc1 (stereo not given)	-	-	38.9	-	44.9	-
COc1ccc(/C=C/C(=O)Nc2ccc3nc4n(c(=O)c3c2)CCCC4)cc1	-	-	26.8	12.1	-	-
Cc1ccccc1OCC(O)Cn1c(=N)n(Cc2ccccc2)c2ccccc21 (stereo not given)	-	-	31	-	53	-
CC(Sc1nnc(-c2ccccc2F)n1C)C(=O)NC1CCCCC1 (stereo not given)	-	-	-	-	.	.
N=c1n(Cc2ccccc2)c2ccccc2n1CC(O)COc1ccccc1 (stereo not given)	-	-	43	-	-	-
CCOc1ccccc1/C=C/C(=O)N1CCN(C(=O)c2ccco2)CC1	-	-	-	-	.	.
OC(CNCCC(c1ccccc1)c1ccccc1)COc1ccccc1 (stereo not given)	-	-	22	-	38	-
COc1ccc(C(CNC(=O)C(Cc2ccccc2)NC(N)=O)N(C)C)cc1 (stereo not given)	-	-	23.5	-	268.5	-
COc1ccc(C2Nc3ccccc3C(=O)N2Cc2ccco2)cc1COc1ccc(NC(C)=O)cc1 (stereo not given)	-	-	117	-	68	-
Oc1ccc(/C=N/Nc2nc(-c3ccc(Cl)cc3)cc(C(F)(F)F)n2)cc1	-	-	24	-	-	-
CN(Cc1ccccc1)C(=O)c1[nH]cnc1C(=O)N[C@@H](Cc1ccccc1)C(=O)OC(C)(C)C	-	-	-	-	.	.
O=C(COC(=O)c1cn(-c2ccccc2)nc1-c1ccc(F)cc1)Nc1ncc(Cl)cc1Cl	-	-	-	-	.	.
Cc1ccc(OCC(=O)N(C)CC(=O)Nc2ccc(F)cc2)c([N+](=O)[O-])n1	-	-	-	-	.	.
Cc1cccc(N=C2CSC(=O)N2)c1	-	-	-	-	.	.
Oc1ccccc1CNc1ccc(Br)cn1	-	-	71	32	60	27
COC(=O)C1CCN(Cc2cn(-c3ccccc3)nc2-c2ccc3c(c2)OCO3)CC1	-	-	51.0	-	-	-
Cc1cc(N2CCN(C)CC2)ccc1NC(=O)c1ccc(-c2ccc(Cl)cc2)o1	-	-	26.2	-	44.5	-
O=C(COC(=O)CC1CCCC1)Nc1cccc(F)c1	-	-	323	-	-	-
CC(=O)Nc1ccc(/C(C)=N/NS(=O)(=O)c2ccc(C)cc2)cc1	-	-	-	-	.	.
SMILES	HTR5A inv ctr	OPRM1-OPRD1 inv	OPRM1-OPRD1 ag	HTR5A ag ctr	MOR-DOR ag conf	HTR5A ag ctr2
Cc1ccc(-n2cc(CNC(C)c3cnn(C)c3C)c(-c3ccc(F)cc3)n2)cc1 (stereo not given)	-	-	222	-	34	-
Cc1ccc(-c2cccc(NC(=O)C3C(C(=O)O)[C@@H]4C=C[C@H]3C4)c2)o1 (stereo not given in full)	-	-	-	-	.	.
O=C1CC(c2ccco2)Sc2ccccc2N1 (stereo not given)	-	-	-	-	.	.
Cc1ccc(C)c(S(=O)(=O)N/N=C/c2ccc(N(C)C)cc2)c1	-	-	-	-	.	.
CC(C)CN(C(=O)COc1ccc(C(C)(C)C)cc1)C1CCS(=O)(=O)C1 (stereo not given)	-	-	-	-	.	.
Nc1nnnn1-c1cccc([N+](=O)[O-])c1	-	-	-	-	.	.
COc1ccc(C2Nc3ccccc3C(=O)N2c2ccccc2)cc1CSc1ccccn1 (stereo not given)	-	-	27	-	28	-
CCn1c(=O)c(C(=O)NCc2cccnc2)c(O)c2ccccc21	-	-	19	-	29	-
COc1ccccc1NS(=O)(=O)c1cccc(C(=O)NC2CCN(Cc3ccccc3)CC2)c1	-	-	20	-	-	-
C[C@@H]1COC(=O)[C@@H](CC(=O)OC(C)(C)C)C/C=C\C[C@@H](CC(=O)NCCO)C(=O)N1	-	-	-	-	.	.
Cc1ccc(C)c(NC(=S)NC(NC(=O)Cc2cccc3ccccc23)C(Cl)(Cl)Cl)c1 (stereo not given)	-	-	27	-	-	-
Cc1cc(C(=O)N/N=C/c2cccc3ccccc23)c(C)o1	-	-	-	-	.	.
Cc1cc(C)c(C(=O)CC2(O)C(=O)Nc3ccccc32)cc1C (stereo not given)	-	-	-	-	.	.
CCC(=O)c1ccc(N2CCN(S(=O)(=O)c3ccccc3)CC2)c(F)c1	-	-	21	-	-	-
CCN(CC)C(=O)[C@H]1C[C@H](CC(=O)NCC23CC4CC(CC(C4)C2)C3)C(=O)N2CCc3c([nH]c4ccc(Cl)cc34)[C@]12C	-	-	-	-	.	.
COc1ccc2c(Cl)c(-c3nnc(SCC(=O)c4ccccc4)n3C)sc2c1	-	-	325	-	372	-
CCC(=O)NC(c1ccc(N(C)C)cc1)c1c(O)ccc2ccccc12 (stereo not given)	-	-	-	-	.	.
CCCCCCSc1ccc([C@H]2N[C@@](Cc3ccccc3)(C(=O)OC)[C@H]3C(=O)N(C)C(=O)[C@@H]23)cc1OC	-	-	-	-	.	.
COc1ccc(C2Nc3ccccc3C(=O)N2Cc2ccccc2)cc1CSc1ccccn1 (stereo not given)	-	-	35	-	-	-
O=C(Nc1ccc(Cl)c(Cl)c1)N(CCCN1CCOCC1)Cc1cccs1	-	-	27	-	-	-
Cc1ccc(S(=O)(=O)N2CCN(C(=O)CC(C)n3nc(C)c(Cl)c3C)CC2)cc1C (stereo not given)	-	-	-	-	.	.
Oc1ccccc1C1SC(c2ccccc2O)SC(c2ccccc2O)S1 (stereo not given)	-	-	22	-	20	-
Cc1cccc(NC(=S)NC2CCSc3ccccc32)c1 (stereo not given)	-	-	-	-	.	.
Cc1ccc(CSCC(=O)N/N=C/c2sccc2C)cc1	-	-	89	-	180	-
COc1ccc(C)cc1S(=O)(=O)NC1CC1	-	-	-	-	.	.
Cc1cc(/C=C(\C#N)c2nc3ccccc3[nH]2)c(C)n1C	-	-	27	13	-	-
CC(=O)c1cccc(NC(=O)NCc2ccccn2)c1	-	-	-	-	.	.
CN(CC(=O)Nc1ccc(F)c(F)c1F)C(=O)c1ccc2c(c1)S(=O)(=O)N=C1CCCCCN12	-	-	-	-	.	.
COc1cccc(-c2nn(-c3ccccc3)cc2CN(C)C(C)c2ccncn2)c1 (stereo not given)	-	-	25	-	-	-
